These results are taken from PubChem BioAssay AID504332 (National Center for Advancing Translational Sciences (NCATS), 2011).

About 31,000 (8.9%) of roughly 350,000 compounds were called active. A call without a number means that no potency is given here. Another 15% or so got no clear call; they are omitted. The call rests on the fitted dose curve; in most records, active means well fitted inhibition curve with a large enough effect; inconclusive means small, poorly fitted or top-dose-only effect; inactive means no such curve, though single readings can be large or run the other way. Only a selection was taken, and actives are over-represented in it overall.
Potency means the concentration at half of the fitted maximal effect.

Chain of Histone-lysine N-methyltransferase EHMT2 (Homo sapiens) (Q96KQ7 913-1193 limits assumed): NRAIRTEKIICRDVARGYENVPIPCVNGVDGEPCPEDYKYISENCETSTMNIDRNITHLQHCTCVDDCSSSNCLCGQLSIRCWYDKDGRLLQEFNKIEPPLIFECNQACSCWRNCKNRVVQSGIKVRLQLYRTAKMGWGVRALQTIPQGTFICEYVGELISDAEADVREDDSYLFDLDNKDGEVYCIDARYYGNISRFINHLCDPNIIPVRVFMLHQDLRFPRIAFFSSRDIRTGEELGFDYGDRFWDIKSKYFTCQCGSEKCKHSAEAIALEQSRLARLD

The assay deals with Histone-lysine N-methyltransferase EHMT2 (Homo sapiens) (UniProt Q96KQ7). As to the kind of experiment: qHTS Assay for Inhibitors of Histone Lysine Methyltransferase G9a. Further: nearly all actives have a fitted effect of over 75% in size. The following applies: G9a H3K9 monomethylation, AlphaScreen, 2 h; series mostly up to 59 µM. A digest of the protocol:
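Methyltransferase reactions run at room temperature for 2 h (20 nM enzyme, 500 nM biotin-H3K9 peptide, 20 uM SAM) after a 15 min compound preincubation; product detected by AlphaScreen beads and anti-H3K9me1 antibody.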
(In general: qHTS replaces the single test concentration by a dilution series.)
As for `COc1cc(/C(=C/c2ccccc2)c2ccccc2)c2c(c1)oc1ccccc12`, the Potency result is “inactive”. On the same count and under the same terms, under `O=C(NC1CCCCCCC1)c1cccs1` stands “inactive”; under `Cc1ccc(C)c(NC(=O)COC(=O)Cn2c(C)csc2=O)c1`, “inactive”; under `O=C(Cc1ccc(Cl)cc1)NCc1nc(-c2ccccc2)no1`, “inactive”. Take `CCN(CC)c1ccc(C(=O)NNC(=O)CCc2nc3ccccc3c(=O)[nH]2)cc1`: the activity, negative = inhibition is 34.4% [at 102 µM] (inactive). For `O=c1c2ccccc2n(Cc2cccc(Cl)c2)c(=O)n1Cc1ccccc1`, the Potency result is “inactive”. Turning to `CCc1nn(CCCC(=O)NCc2ccc(C)cc2)c(=O)c2cc3occc3n12`, the Potency result was “inactive”. As for `Cc1ccc(S(=O)(=O)CC(=O)Nc2sc(C)c(C)c2C(N)=O)cc1`, the activity, negative = inhibition was -22.4% [at 0.501 µM] (inactive).

Regarding `O=C(NCCCN1CCOCC1)c1cc(-c2ccc(Cl)cc2)on1`, the Potency entry was “inactive”. The same measure, in the same setting: under `NC(=O)C[C@@H]1NC(=O)CNC(=O)c2cc([N+](=O)[O-])cc(I)c2NCCC(C(N)=O)NC1=O` (stereo partly specified) stands 11.2 µM (active); under `Cc1cc(=O)oc2c(C)c(OC(C)C(=O)NC3CCN(Cc4ccccc4)CC3)ccc12` (stereo unspecified), “inactive”; under `CCCCc1nc2ccccc2c(=O)n1NC(=O)c1c(O)c2cccc3c2n(c1=O)CC3`, “inactive”. On to `O=C(c1ccccc1F)N1CCC(c2nc3c(nnn3Cc3cccc(F)c3)c(=O)[nH]2)CC1`, for which the Potency is 1 µM (active). For `COc1cccc(OC)c1C(=O)NC(=S)NCc1ccco1`, the Potency entry is “inactive”.

On to `O=C(CSc1nc2ccccc2c(=O)n1-c1ccc(F)cc1)NC1CC1`, for which the activity, negative = inhibition is 7.18% [at 0.501 µM] (inactive). Regarding `CCc1ccccc1NC(=O)c1ccc(F)c(S(=O)(=O)NC2CCCCCC2)c1`, the Potency entry is “inactive”. With `CC(=O)NCC(=O)NC1CCCc2c1cnn2-c1ccccc1F` (stereo unspecified), the activity, negative = inhibition is 11.3% [at 0.501 µM] (inactive). Turning to `COc1ccc(NC(=O)c2sc3nc(-c4cc5cccc(OC)c5oc4=O)[nH]c(=O)c3c2C)cc1`, the Potency entry was “inactive”. Still for that read-out and setting: in the case of `Cc1ccc(CNC(=O)C2(C(F)(F)F)C/C(=C\Cc3ccccc3)CCCO2)o1` (stereo unspecified) it was 28.2 µM (active). As for `Cc1cccc(CNC(=O)c2cnc3sc(N4CCCCC4)nn3c2=O)c1`, the Potency entry is “inactive”. The same measure, in the same setting: in the case of `CCN(CC)S(=O)(=O)c1ccc(CNC(=O)CN2C(=O)NC3(CCc4ccccc43)C2=O)cc1` (stereo unspecified) it was 28.2 µM (active); in that of `O=C(Nc1cccc2cccnc12)c1cccc(Cl)c1`, “inactive”; in that of `COc1cc2ccccc2cc1C(=O)Nc1ccc(N2CCOCC2)cc1`, “inactive”. In the case of `CN(CC(=O)NCCc1ccc(F)cc1)CC(=O)Nc1ccc(F)c(F)c1F`, the Potency result is “inactive”. Consider `CCCCN(CC)CCCNC(=O)Cn1ncc2c([nH]c3ccc(C)cc32)c1=O`, for which the Potency entry is “inactive”.

`CCOc1ccc(N2CC(c3nc4ccccc4n3CCOc3ccc(OC)cc3)CC2=O)cc1` (stereo unspecified): the Potency entry was “inactive”.

Turning to `COC(=O)c1cc(Cl)c(NC(=O)c2ccco2)cc1OC`, the Potency result is “inactive”.

With `COc1ccc(-c2nc3sc(CCNC(=O)C(C)(C)C)c(C)n3n2)cc1`, the Potency entry is “inactive”. For the compound `O=C(c1ccc(F)cc1)N1CCCC(c2nc(-c3cccs3)no2)C1` (stereo unspecified), the activity, negative = inhibition is 13.3% [at 102 µM] (inactive). Same read-out and setting: in the case of `CCC(C)NC(=O)/C=C/c1ccc(S(=O)(=O)NCc2ccco2)cc1` (stereo unspecified) it was -28.7% [at 102 µM] (inactive). For `Cc1ccc(C)c(CN2C(=O)c3ccccc3S(=O)c3ccc(C(=O)N4CCOCC4)cc32)c1` (stereo unspecified), the Potency entry is “inactive”. Take `CCCCN(C(=O)c1ccc(C)o1)c1c(N)n(CCCC)c(=O)[nH]c1=O`: the activity, negative = inhibition is 4.93% [at 0.501 µM] (inactive). As for `O=C(CN1CCN(c2ccccn2)CC1)NC1CCCCC1`, the Potency entry is “inactive”. As to `CC(C)(C)C(=O)CSc1ccc(S(=O)(=O)N2CCCC2)cn1`, the activity, negative = inhibition is -13.9% [at 2.33 µM] (inactive).

With `CCOCCCN1C(=O)C2C(C(=O)Nc3ccc(OCC)cc3)C3C=CC2(O3)C1C(=O)NC1CCCCC1` (stereo unspecified), the Potency entry is “inactive”. Consider `CCN(CC)c1ccc(NC(=O)CN2CCN(CC(=O)Nc3ccc(Cl)cc3)CC2)cc1`, for which the Potency is 7.08 µM (active).

In the case of `CCOCCc1nn2c(=O)cc(COC(=O)CNC(=O)c3ccc(C(C)(C)C)cc3)nc2s1`, the Potency entry is “inactive”. On the same count and under the same terms, in the case of `O=C(Nc1nnc(S(=O)(=O)N2CCCCCC2)s1)c1cccc(Br)c1` it was 8.91 µM (active); in that of `CCCc1ccc(OCC(O)CN2CCN(C(=O)OCC)CC2)cc1` (stereo unspecified), “inactive”. The same measure, in the same setting: in the case of `CCCCn1c(SCC(=O)N2CCOCC2)nc2c1c(=O)n(C)c(=O)n2C` it was “inactive”; in that of `CN(C)N=Nc1ccc2nc[nH]c2c1`, 1.78 µM (active); in that of `CN1C(=O)C(CC(=O)Nc2ccccc2)S/C1=N/c1nccs1` (stereo unspecified), “inactive”. On to `CCOC(=O)c1c(NC(=O)CSc2cn(CCNC(=O)c3cccc(C(F)(F)F)c3)c3ccccc23)sc2c1CCC2`, for which the Potency entry is “inactive”. `S=c1[nH]nc(NCCc2ccccc2)s1`: the Potency is 0.316 µM (active). For the compound `S=C(NN=C1CCN(Cc2ccccc2)CC1)NC1CCCCC1`, the Potency is 50.1 µM (active). Same read-out and setting: under `N#C/C(=C\c1ccccc1F)c1nc2ccccc2c(=O)[nH]1` stands “inactive”. On to `COc1ccc(NC(=O)CN(C)C(=O)c2cc(-c3ccc(C)o3)nc3ccccc23)cc1`, for which the Potency was 4.47 µM (active).

For `O=C(CSC(=S)N1CCOCC1)c1cc(Br)cc(Br)c1O`, the Potency was 79.4 µM (active).

Turning to `O=C(/C=C/c1ccc(Cl)cc1Cl)c1cccnc1`, the Potency was 8.91 µM (active). The same measure, in the same setting: under `CCN1CCN(c2ccc(S(=O)(=O)N3CCCCC3)cc2NC(=O)Cc2c(Cl)cccc2Cl)CC1` stands “inactive”; under `COc1ccccc1C(=O)Nc1ccc(C)c(S(=O)(=O)N2CCCCC2)c1`, “inactive”. Turning to `C[C@H](NC(=O)OC(C)(C)C)c1nnc(SCC(N)=O)o1`, the Potency result is “inactive”. On the same count and under the same terms, in the case of `CCOC(=O)c1oc2c(CN3CCN(C)CC3)c(O)ccc2c(=O)c1-c1ccc(Br)cc1` it was “inactive”; in that of `NC(=S)N/N=C/c1ccc([N+](=O)[O-])cc1`, “inactive”. Same read-out and setting: in the case of `Cc1ccc(S(=O)(=O)N/N=C\c2cc3c(cc2[N+](=O)[O-])OCO3)cc1` it was 5.62 µM (active).

As for `CCOc1ccc(NC(=O)CSc2c3c(nc4ccccc24)CCCC3)cc1`, the Potency entry was “inactive”. Same read-out and setting: under `COc1ccc(NC(=O)c2ccco2)cc1NC(=O)COc1ccc(C)c(C)c1` stands “inactive”.

With `NS(=O)(=O)c1ccc(NC(=S)NNC(=O)c2cccs2)cc1`, the Potency was 8.91 µM (active). Still for that read-out and setting: in the case of `CC1C(=O)Nc2ccc(S(=O)(=O)N3CCN(c4ccccc4F)CC3)cc2NC1=O` (stereo unspecified) it was “inactive”. Take `COc1ccc(Nc2ncc(C(=O)Nc3cc(C)ccc3OC)c3ccccc23)cc1`: the Potency entry is “inactive”. The same measure, in the same setting: under `CCCCn1c(=N)c(S(=O)(=O)c2ccccc2)cc2c(=O)n3cccc(C)c3nc21` stands “inactive”; under `CC(=O)c1cccc(NC(=O)CSc2nc3c(c(=O)[nH]2)CCC3)c1`, “inactive”; under `Nc1nc(-c2ccccc2)cc(-c2ccccc2)n1`, “inactive”. The same measure, in the same setting: under `CSc1ccccc1OCc1cc(C(=O)N2C[C@H]3CC[C@H]2C3)no1` stands “inactive”; under `CCOC(=O)N1CCN(C(=O)c2cn(C)c3ccc(S(=O)(=O)N4CCCC4)cc3c2=O)CC1`, “inactive”. As to `Brc1ccc(-c2nn[nH]n2)cc1`, the Potency result was “inactive”.

In the case of `O=C(NCCS(=O)(=O)NCc1ccc(F)cc1)c1ccccc1`, the activity, negative = inhibition was -4.54% [at 102 µM] (inactive). Still for that read-out and setting: in the case of `COc1cc(OC)c(C(=O)NC2CCCCCC2)cc1OC` it was 13.1% [at 12.7 µM] (inactive). Take `Cc1cccc(C)c1NC(=O)CNC(=O)C1CCCC1`: the activity, negative = inhibition was 26.8% [at 12.7 µM] (inactive).

Turning to `Cc1cc(N2C(=O)C(=O)/C(=C(/O)c3ccc(Cl)cc3)C2c2cccc(Br)c2)no1` (stereo unspecified), the Potency result was “inactive”. On to `O=C(Nc1cccc(Cl)c1)OCc1ccccn1`, for which the Potency result is “inactive”. Same read-out and setting: in the case of `CC(C)NC(=O)c1ccc(Cl)cc1Cl` it was “inactive”; in that of `Cc1cccc(C)c1NC(=O)N1CC(C)OC(C)C1` (stereo unspecified), “inactive”. Same read-out and setting: in the case of `CCOc1cc(C2C(C(=O)c3ccco3)=C(O)C(=O)N2Cc2ccccc2)ccc1O` (stereo unspecified) it was 44.7 µM (active); in that of `O=C(C1Cc2ccccc2CN1C(=O)c1ccco1)N1CCN(c2ccccc2)CC1` (stereo unspecified), “inactive”; in that of `Cc1ccccc1NC(=O)Cn1c(=O)n(Cc2ccco2)c(=O)c2ccc(C(=O)NC3CCCC3)cc21`, “inactive”. Still for that read-out and setting: in the case of `CCOC(=O)CSc1nc2sc3c(c2c(=O)[nH]1)CC(C)(C)OC3` it was “inactive”. With `Cc1ccccc1NC(=S)N(CCCN1CCOCC1)Cc1cccs1`, the Potency entry was “inactive”.

On to `Cn1nnc(NC(=S)NC(=O)c2ccccc2)n1`, for which the Potency was 8.91 µM (active). As for `O=C(CS(=O)(=O)c1cccc2nsnc12)N1CCN(c2cccc(Cl)c2)CC1`, the Potency result is “inactive”. Same read-out and setting: under `O=C(CCn1c(=O)c2sccc2n(Cc2ccc(F)cc2)c1=O)NCc1ccc2c(c1)OCO2` stands “inactive”; under `O=C(N/N=C/c1cc([N+](=O)[O-])ccc1O)/C(=C\c1cccs1)NC(=O)c1ccccc1`, “inactive”; under `CCOc1ccccc1-c1nc(CN2CCC(C(=O)N3CCOCC3)CC2)c(C)o1`, 89.1 µM (active).

Take `COc1ccccc1CNC(=O)CCCn1c(=O)c2ccccc2n(CC(=O)Nc2ccc(C)cc2Cl)c1=O`: the Potency result was “inactive”.

Turning to `CCOc1ccccc1-c1cc(C(=O)N2CCOCC2)c2ccccc2n1`, the activity, negative = inhibition is 45.7% [at 102 µM] (inactive). Turning to `Cn1cnc([N+](=O)[O-])c1Nc1ccccc1O`, the Potency is 25.1 µM (active). Still for that read-out and setting: in the case of `Cc1ccc(NC(=O)NC(C)c2c(-n3cccc3)sc(C)c2C)c(C)c1` (stereo unspecified) it was “inactive”. The same measure, in the same setting: in the case of `CCOC(=O)C1CCCCN1Cc1ccc(OC)c(OC)c1OC` (stereo unspecified) it was 12.6 µM (active); in that of `Cc1cccc(NC(=O)c2ccc3nc(C(C)C)oc3c2)c1C`, “inactive”. As to `CCOC(=O)CC1(NC(=O)c2cc(COc3cncc(Cl)c3)on2)CCCCC1`, the activity, negative = inhibition was 0.787% [at 102 µM] (inactive). Same read-out and setting: under `Cc1csc2nc(O)c(C(=O)NCCN3CCOCC3)c(=O)n12` stands -4.7% [at 102 µM] (inactive).

As for `Cc1ccc(Cl)cc1NC(=O)CSc1nccn1C`, the Potency entry is “inactive”. Still for that read-out and setting: under `Fc1ccccc1OCCCCn1cncn1` stands “inactive”; under `Oc1c(C=Nc2cccc3nsnc23)ccc2ccccc12`, 2.24 µM (active). On to `COc1ccc(OC)c(CNC(=O)Cn2nc(C)c3c(C)n(-c4ccc(C)cc4)nc3c2=O)c1`, for which the Potency result is “inactive”. The same measure, in the same setting: under `O=C1c2oc3ccccc3c(=O)c2C(c2cccc(O)c2)N1c1ccccn1` (stereo unspecified) stands “inactive”.
